Records with an inconclusive call do not appear. A call without a number means that no potency is given here. Calls of active or inactive are those of the source. Calls follow the shape of the dose curve; as a rule, active = well fitted curve in the direction sought with a large enough effect; inconclusive = small, poorly fitted or top-dose-only effect, or another doubt; inactive = no such curve, though single readings can be large; an effect the other way counts as inactive or inconclusive.
Tested on: not listed separately
Test: Cell Viability - LYMP2-026 (AID 989);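 also: cells exposed to compound for 24 h at 37 °C; nearly all actives have a fitted effect of over 50% in size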; also: potency is read from the fitted curve at half-maximal effect
Settings: LYMP2-026 lymphoblastoid cell viability, qHTS; series mostly up to 92.2 µM
How it was run: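 Cells are seeded at 2500 per well and held 5 hr at 37 C. Compounds are added in concentration series for 24 hr, then CellTiter-Glo reagent is applied and luminescence read.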

Structure (SMILES)	Potency
Cc1ncc([N+](=O)[O-])n1CCO	inactive
NNC(=O)c1ccncc1	inactive
O=C(N[C@H](CO)[C@H](O)c1ccc([N+](=O)[O-])cc1)C(Cl)Cl	inactive
Cc1noc(NS(=O)(=O)c2ccc(N)cc2)c1C	inactive
NC(N)=NC(N)=NCCc1ccccc1	inactive
CC[C@H](C)C(=O)O[C@H]1C[C@@H](C)C=C2C=C[C@H](C)[C@H](CC[C@@H]3C[C@@H](O)CC(=O)O3)[C@H]21	inactive
Cc1ccnc2c1NC(=O)c1cccnc1N2C1CC1	inactive
O=C(O)c1cc(=O)[nH]c(=O)[nH]1	inactive
C[C@]12C=CC(=O)C=C1CC[C@@H]1[C@@H]2C(=O)C[C@@]2(C)[C@H]1CC[C@]2(O)C(=O)CO	inactive
CCc1cc(C(N)=S)ccn1	inactive
Cc1nnc(NS(=O)(=O)c2ccc(N)cc2)s1	inactive
Cc1cc(NS(=O)(=O)c2ccc(N)cc2)no1	inactive
CC1=NN(c2ccccc2)C(=O)C1	inactive
CN(C)c1ccc(C(=C2C=CC(=[N+](C)C)C=C2)c2ccc(N(C)C)cc2)cc1	2510 nM (active)

Biological target: Alpha-galactosidase A (Homo sapiens) (UniProt P06280)
Sequence (P06280 whole entry, looked up): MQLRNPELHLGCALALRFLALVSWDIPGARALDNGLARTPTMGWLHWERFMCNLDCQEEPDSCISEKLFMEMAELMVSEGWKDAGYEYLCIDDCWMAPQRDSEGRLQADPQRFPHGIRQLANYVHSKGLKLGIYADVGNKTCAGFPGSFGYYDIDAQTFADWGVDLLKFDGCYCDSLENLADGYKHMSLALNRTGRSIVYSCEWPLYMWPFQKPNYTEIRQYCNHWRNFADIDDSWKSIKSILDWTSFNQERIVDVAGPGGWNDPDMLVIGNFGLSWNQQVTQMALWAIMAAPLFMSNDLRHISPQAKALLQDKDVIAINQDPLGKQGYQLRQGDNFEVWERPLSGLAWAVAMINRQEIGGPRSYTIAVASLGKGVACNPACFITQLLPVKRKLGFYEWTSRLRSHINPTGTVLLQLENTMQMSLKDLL
Test: Counterscreen for Glucocerebrosidase Inhibitors: qHTS Assay for Human alpha-Galactosidase at pH 4.5 (AID 992)
Settings: purified enzyme, fluorogenic substrate; series mostly up to 76.9 µM
How it was run: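 Each compound is preincubated briefly with 2 nM enzyme before substrate addition (80 uM); plates then sit 20 min at ambient temperature, are quenched with 1M NaOH/1M glycine, and read fluorometrically.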

Structure (SMILES)	outcome
CC(=O)[C@H]1CC[C@H]2[C@@H]3CCC4=CC(=O)CC[C@]4(C)[C@H]3CC[C@]12C	inactive
NC(=O)c1cccc(N)c1	inactive
CC(C)(C)NC(=O)[C@H]1CC[C@H]2[C@@H]3CC[C@H]4NC(=O)C=C[C@]4(C)[C@H]3CC[C@]12C	inactive
Cc1ccc(S(=O)(=O)N[C@@H](Cc2ccccc2)C(=O)CCl)cc1	inactive
COc1cc2ncnc(Nc3cccc(Cl)c3)c2cc1OC	inactive
N[C@@H](Cc1ccc(O)c(O)c1)C(=O)O	inactive

Tested on: not listed separately
Test: Cell Viability - LYMP1-002 - Assay at 24 hr (AID 993); also: potency is read from the fitted curve at half-maximal effect
Settings: LYMP1-002 lymphoblastoid cells viability; series mostly up to 92.2 µM
How it was run: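 Acute toxicity is measured as concentration-dependent loss of cellular ATP in a human lymphoblastoid line (Coriell LYMP1-002) after 24 h treatment in complete medium. ATP is quantified by luciferase luminescence and AC50 derived by Hill modelling.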

Structure (SMILES)	Potency
Cc1ncc([N+](=O)[O-])n1CCO	inactive
NNC(=O)c1ccncc1	inactive
O=C(N[C@H](CO)[C@H](O)c1ccc([N+](=O)[O-])cc1)C(Cl)Cl	inactive
Cc1noc(NS(=O)(=O)c2ccc(N)cc2)c1C	inactive
NC(N)=NC(N)=NCCc1ccccc1	inactive
COc1ccc2cc3[n+](cc2c1OC)CCc1cc2c(cc1-3)OCO2	inactive
CC[C@H](C)C(=O)O[C@H]1C[C@@H](C)C=C2C=C[C@H](C)[C@H](CC[C@@H]3C[C@@H](O)CC(=O)O3)[C@H]21	inactive
Cc1ccnc2c1NC(=O)c1cccnc1N2C1CC1	inactive
O=C(O)c1cc(=O)[nH]c(=O)[nH]1	inactive
C[C@]12C=CC(=O)C=C1CC[C@@H]1[C@@H]2C(=O)C[C@@]2(C)[C@H]1CC[C@]2(O)C(=O)CO	inactive
CCc1cc(C(N)=S)ccn1	inactive
Cc1nnc(NS(=O)(=O)c2ccc(N)cc2)s1	inactive
Cc1cc(NS(=O)(=O)c2ccc(N)cc2)no1	inactive
CC1=NN(c2ccccc2)C(=O)C1	inactive
CN(C)c1ccc(C(=C2C=CC(=[N+](C)C)C=C2)c2ccc(N(C)C)cc2)cc1	3160 nM (active)
